In PubChem BioAssay (NCI) one finds growth data, which are given here for nine molecules.

Some test systems named below: SR leukemia; RPMI-8226 leukemia; OVCAR-8 ovarian; OVCAR-5 ovarian; OVCAR-4 ovarian; SK-OV-3 ovarian; IGROV1 ovarian; OVCAR-3 ovarian; HS 578T breast; NCI/ADR-RES ovarian; BT-549 breast; MDA-MB-435 melanoma; SW-620 colon; MCF7 breast; HCT-116 colon; HCC-2998 colon; KM12 colon; T-47D breast.
Experiment in all cases: NCI-60 one-dose screen, 48 h (100 = growth as untreated, 0 = no growth, -100 = all killed)
What all share (settings): 10 µM unless noted

This is part of a sample that, as a whole, favours compounds with a hit. Of some 83,000 tested, about 20% had one in any assay.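 Activity criterion: percent growth below 10, measured after cells in 96-well plates were exposed to a single compound concentration for 48 hours.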 Values without a mark were called inactive. The source made the active and inactive calls.

On to `COc1cc2c(c(OC)c1O)C(=O)C(OC)C(c1ccc(O)c(O)c1)O2` (stereo not given), for which the growth is 10.8% in the assay with SR leukemia; -19.3% (active) in the assay on RPMI-8226 leukemia; 17.1% in the assay with OVCAR-8 ovarian; 42.5% in the assay with OVCAR-5 ovarian; 37.8% with OVCAR-4 ovarian; 46.5% with SK-OV-3 ovarian. Further, the growth in the assay on IGROV1 ovarian is 14.1%; in the assay on OVCAR-3 ovarian, -24% (active); with HS 578T breast, 24.7%; with NCI/ADR-RES ovarian, 16.6%; in the assay with BT-549 breast, -14.6% (active); in the assay with MDA-MB-435 melanoma it was -23.8% (active). Moreover, the growth in the assay on SW-620 colon is 22.6%; with MCF7 breast, 11%; with HCT-116 colon, 3.39% (active); with HCC-2998 colon it was 20.1%; with KM12 colon, 8.81% (active).

As for `NS(=O)(=O)c1ccc(CCn2c(SCC(=O)N/N=C/c3cccnc3)nc3ccccc3c2=O)cc1`, the growth in the assay on SR leukemia is 65.3%; in the assay with RPMI-8226 leukemia, 49.7%; in the assay on OVCAR-8 ovarian, 75.1%; in the assay with OVCAR-5 ovarian, 108%; with OVCAR-4 ovarian it was 94.6%; with SK-OV-3 ovarian it was 115%. In addition, the growth with IGROV1 ovarian is 104%; in the assay with OVCAR-3 ovarian, 84.7%; with HS 578T breast it was 82.7%; with NCI/ADR-RES ovarian it was 105%; in the assay with BT-549 breast, 79%; in the assay with MDA-MB-435 melanoma, 93.7%. Also, the growth in the assay with SW-620 colon is 96.7%; in the assay on MCF7 breast, 79.6%; in the assay on HCT-116 colon, 77.3%; in the assay on HCC-2998 colon, 111%; in the assay with KM12 colon it was 81.8%.

Regarding `CCC1N=C(N)N=C(N)N1c1ccc(Cl)cc1` (stereo not given), the growth in the assay on SR leukemia was 88.9%; in the assay with RPMI-8226 leukemia it was 87.5%; in the assay on OVCAR-8 ovarian, 74.4%; in the assay on OVCAR-5 ovarian, 119%; with OVCAR-4 ovarian, 103%; in the assay on SK-OV-3 ovarian, 108%. Further, the growth in the assay on IGROV1 ovarian is 66.6%; in the assay on OVCAR-3 ovarian it was 104%; in the assay with HS 578T breast, 97%; in the assay on T-47D breast it was 95.7%; with BT-549 breast it was 100%; with MDA-MB-435 melanoma, 79.5%. In addition, the growth was 72.3% with SW-620 colon; 91.3% with MCF7 breast; 61.1% in the assay on HCT-116 colon; 95.4% in the assay on HCC-2998 colon; 97.4% with KM12 colon.

Consider `Cc1nc(N)nc2c1CCC(Nc1ccccc1)S2` (stereo not given), for which the growth is 59.2% in the assay with SR leukemia; 113% in the assay with RPMI-8226 leukemia; 103% with OVCAR-8 ovarian; 100% with OVCAR-5 ovarian; 114% in the assay with OVCAR-4 ovarian; 109% in the assay on SK-OV-3 ovarian. Moreover, the growth in the assay on IGROV1 ovarian is 111%; in the assay with OVCAR-3 ovarian, 108%; in the assay with HS 578T breast, 103%; in the assay with NCI/ADR-RES ovarian it was 104%; in the assay with T-47D breast, 101%; in the assay on MDA-MB-435 melanoma it was 101%. The growth was 102% in the assay with SW-620 colon; 104% in the assay on MCF7 breast; 97% with HCT-116 colon; 104% with HCC-2998 colon; 110% in the assay with KM12 colon.

In the case of `COc1cccc(N2CCN(c3ncnc4cc[nH]c34)CC2)c1`, the growth is 39.4% in the assay on SR leukemia; 35.4% in the assay with RPMI-8226 leukemia; 40.3% in the assay with OVCAR-8 ovarian; 104% with OVCAR-5 ovarian; 69.2% with OVCAR-4 ovarian; 86.5% in the assay on SK-OV-3 ovarian. The growth in the assay with IGROV1 ovarian was 85.4%; in the assay on OVCAR-3 ovarian, 70.9%; in the assay with HS 578T breast it was 92.5%; in the assay on T-47D breast, 20.4%; with BT-549 breast, 42.9%; with SW-620 colon, 90.6%. The growth in the assay on MCF7 breast was 46.7%; in the assay on HCT-116 colon it was 35.8%; with HCC-2998 colon, 62.7%; in the assay with KM12 colon, 71.8%.

Take `COc1cccc(C2C(C#N)=C(N)Oc3cc4c(cc32)OCO4)c1` (stereo not given): the growth with SR leukemia was 17.8%; in the assay with RPMI-8226 leukemia, 23.8%; with OVCAR-8 ovarian, 24.9%; in the assay with OVCAR-5 ovarian, 31.1%; with OVCAR-4 ovarian, 40.5%; in the assay with SK-OV-3 ovarian it was 0.748% (active). The growth in the assay on IGROV1 ovarian is 21.6%; in the assay with OVCAR-3 ovarian, -38.6% (active); with HS 578T breast, 27.8%; in the assay on NCI/ADR-RES ovarian, 5.77% (active); with BT-549 breast, 24%; with SW-620 colon, 26.9%. Besides, the growth is 5.12% (active) with HCT-116 colon, 21.8% with HCC-2998 colon and 0.487% (active) with KM12 colon.

As to `O=C(c1ccccc1)c1cccc(C(Br)Br)c1`, the growth was 43.8% in the assay on SR leukemia; 84.4% in the assay with RPMI-8226 leukemia; 93.7% with OVCAR-8 ovarian; 125% with OVCAR-5 ovarian; 95.4% in the assay on OVCAR-4 ovarian; 94% with SK-OV-3 ovarian. In addition, the growth in the assay on IGROV1 ovarian is 70.5%; with OVCAR-3 ovarian, 97.5%; with HS 578T breast, 94.5%; with T-47D breast, 88.4%; with BT-549 breast it was 99.4%; with MDA-MB-435 melanoma, 30.9%. The growth in the assay with SW-620 colon was 66.3%; in the assay with MCF7 breast it was 65.6%; in the assay on HCT-116 colon, 65.9%; with HCC-2998 colon, 94%; with KM12 colon it was 75.2%.

On to `c1ccc(-c2ccc(-c3ccccc3)[nH]2)cc1`, for which the growth was 96.1% in the assay with SR leukemia; 79.7% in the assay on RPMI-8226 leukemia; 101% in the assay with OVCAR-8 ovarian; 104% with OVCAR-5 ovarian; 75.8% with OVCAR-4 ovarian; 107% in the assay on SK-OV-3 ovarian. Also, the growth in the assay with IGROV1 ovarian was 85.8%; with OVCAR-3 ovarian, 106%; in the assay with HS 578T breast, 100%; in the assay on NCI/ADR-RES ovarian, 96.4%; in the assay on BT-549 breast, 99.8%; in the assay on MDA-MB-435 melanoma it was 97.9%. Moreover, the growth in the assay on SW-620 colon is 105%; with MCF7 breast, 85.9%; in the assay with HCT-116 colon, 92.7%; in the assay with HCC-2998 colon, 99.9%; with KM12 colon, 97%.

Take `CC(C)(C)OC[C@@H]1N=C(c2ccc(Br)cc2)Nc2nc3ccccn3c2C1=O`: the growth in the assay on SR leukemia is 35.4%; in the assay on RPMI-8226 leukemia it was 67.5%; in the assay on OVCAR-8 ovarian, 79.5%; in the assay with OVCAR-5 ovarian, 105%; in the assay with OVCAR-4 ovarian, 82.3%; with SK-OV-3 ovarian, 64.3%. The growth in the assay on IGROV1 ovarian was 40.7%; in the assay with OVCAR-3 ovarian, 34.2%; with HS 578T breast, 65.2%; with NCI/ADR-RES ovarian, 39.7%; in the assay with T-47D breast, 61.9%; in the assay on BT-549 breast, 72.5%. Further, the growth is 40.3% with SW-620 colon; 27.8% in the assay on MCF7 breast; 43.7% in the assay with HCT-116 colon; 90.9% in the assay with HCC-2998 colon; 49% with KM12 colon.
